Screening results: PubChem BioAssay, National Center for Advancing Translational Sciences (NCATS)
Compounds with a hit are over-represented: about 3% of the library has one in this group of screens.
KCNH2 WT inh: KCNH2 (human, wildtype) channel inhibition. Q12809. U2OS, BacMam KCNH2, thallium flux FluxOr; stronger effect = lower value. activity change, % at 1.84 µM. 340,000 tested, 0.37% active. AID 720551;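 active = maximum activity change below -70%; inconclusive = maximum activity change between -70% and -50%; inactive = maximum activity change above -50%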; also: % is scaled to controls: 0 for no effect and ±100 for the full control effect
Target sequence (Q12809 whole entry, looked up): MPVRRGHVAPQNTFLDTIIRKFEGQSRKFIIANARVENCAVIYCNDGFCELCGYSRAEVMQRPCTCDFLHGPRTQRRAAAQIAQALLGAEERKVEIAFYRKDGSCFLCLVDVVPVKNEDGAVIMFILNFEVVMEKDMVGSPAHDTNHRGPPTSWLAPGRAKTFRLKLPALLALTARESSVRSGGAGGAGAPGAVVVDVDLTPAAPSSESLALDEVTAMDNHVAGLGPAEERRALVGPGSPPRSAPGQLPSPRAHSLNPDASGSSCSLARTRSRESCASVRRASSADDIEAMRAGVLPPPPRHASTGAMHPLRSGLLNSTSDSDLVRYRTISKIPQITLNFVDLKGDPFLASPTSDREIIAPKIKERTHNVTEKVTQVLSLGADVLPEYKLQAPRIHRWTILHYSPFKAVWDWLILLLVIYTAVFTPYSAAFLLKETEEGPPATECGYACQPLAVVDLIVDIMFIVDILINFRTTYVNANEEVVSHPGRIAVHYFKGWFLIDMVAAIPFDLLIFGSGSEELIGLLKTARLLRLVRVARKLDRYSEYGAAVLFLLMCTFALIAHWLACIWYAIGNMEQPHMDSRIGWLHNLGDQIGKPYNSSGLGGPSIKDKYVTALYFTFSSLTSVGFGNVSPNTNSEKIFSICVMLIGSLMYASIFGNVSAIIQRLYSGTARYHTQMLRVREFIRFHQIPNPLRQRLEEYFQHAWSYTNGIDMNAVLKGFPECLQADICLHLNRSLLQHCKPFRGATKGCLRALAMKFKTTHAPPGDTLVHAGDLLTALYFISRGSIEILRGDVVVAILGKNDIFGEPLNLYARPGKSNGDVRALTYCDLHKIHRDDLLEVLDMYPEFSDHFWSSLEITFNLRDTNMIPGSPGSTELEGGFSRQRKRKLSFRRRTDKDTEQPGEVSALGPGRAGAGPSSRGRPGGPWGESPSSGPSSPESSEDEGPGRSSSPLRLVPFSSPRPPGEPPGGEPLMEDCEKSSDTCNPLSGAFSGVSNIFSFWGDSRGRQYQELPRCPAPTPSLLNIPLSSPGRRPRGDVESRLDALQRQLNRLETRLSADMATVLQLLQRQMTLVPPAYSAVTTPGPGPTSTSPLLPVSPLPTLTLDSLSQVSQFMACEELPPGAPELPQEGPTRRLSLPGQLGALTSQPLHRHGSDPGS
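U2OS cells were transduced with wild-type KCNH2 virus (2.03 x 10^8 / mL) for 4 h at room temperature, then cultured overnight at 37 C. Thallium flux was read with FluxOr dye. Rate constants were normalized to DMSO controls.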
LDHA block: blocks human lactate dehydrogenase A | activity change, % (values are at about 110 or 230 µM) | P00338 | 480,000 tested, 0.15% active | purified LDHA, NADH/diaphorase-resazurin fluorescence; stronger effect = lower value | AID 1347041; in the data active = activity change below about -30%; inconclusive = mostly about -25% to -30%;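 also: plate controls were DMSO wells for no effect and wells without enzyme for full effect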
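Enzyme activity of human lactate dehydrogenase 5 (2 nM; 0.06 mM NADH, 0.2 mM pyruvate, 5 min, RT) is measured via a resazurin/diaphorase fluorescence readout of residual NADH.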
KCNH2 3.1 inh: inhibitors of human KCNH2 3.1 potassium channel isoform | U2OS KCNH2 3.1, thallium flux FluxOr; stronger effect = lower value | activity change, % (tested at about 1.8 µM) | 340,000 tested, 0.95% active;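 active = maximum activity change below -70%; inconclusive = maximum activity change from -70% to -50%; inactive = maximum activity change above -50%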;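 also: thallium influx rate constant from kinetic fluorescence after stimulation buffer; % is scaled to controls: 0 for no effect and ±100 for the full control effect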
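Virally transduced U2OS (3.1 isoform, 4 h infection in dark at RT) → overnight 37 C → FluxOr + Red40 in HBSS/HEPES, 45 min → stimulation buffer, 2 min kinetic read → rate constant vs DMSO controls.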
ClpP mod: qHTS Assay for Activators of ClpP; ATP-dependent Clp protease proteolytic subunit (Bacillus subtilis (strain 168)), P80244; purified B. subtilis ClpP, FRET peptide cleavage, 20 min; Potency, µM (doses to about 57.5 µM), without a hit: at the top dose activity change, negative = active; 340,000 tested, 1.9% active; AID 651965, 2013; active = well fitted falling curve with a large enough effect; inconclusive = small, poorly fitted or top-dose-only effect; inactive = no such curve, though single readings can be large or run the other way; also: potency is read from the fitted curve at half-maximal effect; the source files actives as falling curves though it sought activators and does not explain the sign; nearly all actives have a fitted effect of over 65% in size
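Purified B. subtilis ClpP, 10 microg/mL final in Tris/HCl pH8 with KCl, BSA, glycerol and Tween-20, cleaved an Abz/nitrotyrosine-quenched decapeptide. Fluorescence (ex 320, em 430) was read at 0 and 20 min at room temperature. Delta was normalized to 5.8 microM ADEP and DMSO/no-enzyme controls.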
BCR signal inh: chronic active BCR signaling inhibition | ABC-DLBCL IkBa-CBG/CBR reporter, luminescence ratio, 4 h | Potency, µM (series often up to 46.1 µM), inactives show top-dose activity change, negative = inhibition, most hits filed as inhibitors | 340,000 tested, 0.05% active | AID 493014; active = well fitted inhibition curve with a large enough effect in the signal ratio, with a control signal flat, not every such curve was filed as active; inconclusive = small, poorly fitted or top-dose-only effect, or effect the other way, or a change in a side signal; the % refers to the signal ratio;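 also: potency is read from the fitted curve at half-maximal effect; plate controls were basal doxycycline-induced cells for no effect and cells given 10 µM MG132 for full effect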
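Cell line TMD8 (human ABC DLBCL), stably expressing tet-inducible CBG68-IkBa fusion and CBR; IMDM/0.5% FBS; cpd up to 46 uM; dox induction, 4 h, 37C/5% CO2; dual luminescence; green/red ratio; MG132 control.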
ALOX12 inh: blocks human arachidonate 12S-lipoxygenase. P18054. purified 12hLO, xylenol orange hydroperoxide absorbance. Potency, µM (top dose mostly 108 µM), for inactives: at the highest dose activity change, negative = inhibition, hits mostly inhibitors. 580,000 tested, 1.1% active; active = well fitted inhibition curve with a large enough effect; inconclusive = small, poorly fitted or top-dose-only effect, or another doubt; inactive = no such curve, though single readings can be large or run the other way; also: potency is read from the fitted curve at half-maximal effect; % is scaled to controls: 0 for no effect and ±100 for the full control effect
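Hydroperoxide product was detected by ferrous iron/xylenol orange as the 573 to 405 nm absorbance ratio. Arachidonic acid at 40 uM (final) was turned over for 30 min at room temperature by 150 nM human 12hLO, pH 7.0 Hepes buffer, after 15 min compound preincubation.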
An asterisk follows results filed as active; [ ] = dose if it differs, or a comment.

For COc1ccc(NC(=O)CCn2cccc2)cc1 the results were KCNH2 WT inh -9, LDHA block -2, KCNH2 3.1 inh -78*, ClpP mod -2%, BCR signal inh inconclusive and ALOX12 inh -7%.
`COCCn1cnc2c1c(=O)n(CC(=O)Nc1c(C)cccc1C)c(=O)n2CC(C)C` gave LDHA block -3 and ALOX12 inh 4%.
COc1cc(OC)cc(C(=O)N2CCC(N3CCCC3)CC2)c1 was read as LDHA block 1 and ALOX12 inh inconclusive.
COc1ccccc1NC(=O)C(C)N1CCN(C/C=C/c2ccccc2)CC1 (centres undefined) was read as KCNH2 WT inh -82*, LDHA block -1, KCNH2 3.1 inh -95*, ClpP mod 0%, BCR signal inh inconclusive and ALOX12 inh 0%.
`NNc1nc2c(F)cccc2s1` gave KCNH2 WT inh -1, LDHA block -3, KCNH2 3.1 inh -8, ClpP mod -4%, BCR signal inh inconclusive and ALOX12 inh inconclusive.
COc1ccccc1CNC(=O)COc1ccc2c(=O)c(Oc3ccccc3)c(C)oc2c1 was read as LDHA block -6 and ALOX12 inh -22%.
`Cc1ccc2nc(-c3ccc(NC(=O)CCS(=O)(=O)c4ccccc4)cc3)sc2c1` gave KCNH2 WT inh 24, LDHA block -1, KCNH2 3.1 inh -1, BCR signal inh inconclusive and ALOX12 inh -6%.
`Cc1nc(-c2csc(S(=O)(=O)NCc3ccc(Br)cc3)c2)no1` gave LDHA block -3 and ALOX12 inh -6%.
Screening CC1(C)C(=O)OC(c2c(F)c(F)c(F)c(F)c2F)C2(CCCCC2)C1=O (centres undefined) returned KCNH2 WT inh -7, LDHA block 2, KCNH2 3.1 inh 7, ClpP mod 28µM*, BCR signal inh 3% and ALOX12 inh 1%.
COc1ccc(C(=O)N2CCC3(CC2)NC(=O)N(c2cccc(F)c2)N3)c(OC)c1 was read as ALOX12 inh 1.3µM*.
Cc1sc2ccc3sccc3c2[n+]1C was read as KCNH2 WT inh inconclusive, LDHA block -5, BCR signal inh 15% and ALOX12 inh 11µM*.
For O=C(O)CCCCCn1c(SCC(=O)c2ccc(O)c(O)c2)nc2ccsc2c1=O the results were KCNH2 WT inh -11, LDHA block 4, KCNH2 3.1 inh -10, ClpP mod 7.9µM*, BCR signal inh -2% and ALOX12 inh inconclusive.
For COc1ccc(-c2ccc(C(=O)Nc3ccccc3)c3occc23)c(C)c1 the results were LDHA block -5, ClpP mod inconclusive and ALOX12 inh 28%.
Screening COc1c(C)cccc1C(=O)Nc1ccc(Cl)c(-c2nc3cc(C)ccc3o2)c1 returned LDHA block 0, ClpP mod 25µM* and ALOX12 inh -13%.
Screening COc1cccc(CN2C(=O)c3ccccc3C2C(=O)NCC2CCCO2)c1 (centres undefined) returned KCNH2 WT inh 1, LDHA block -8, KCNH2 3.1 inh -9, ClpP mod -1%, BCR signal inh 26% and ALOX12 inh 25%.
For N#Cc1ccc2ccn(CC(=O)NCc3ccccc3)c2c1 the results were KCNH2 WT inh 4, LDHA block 1, KCNH2 3.1 inh -22, ClpP mod 25µM*, BCR signal inh -1% and ALOX12 inh 2%.
For N#CC1(Cc2ccc([N+](=O)[O-])cc2)c2ccccc2C=CN1C(=O)c1ccccc1 (centres undefined) the results were KCNH2 WT inh 3, LDHA block -4, KCNH2 3.1 inh -88*, ClpP mod -3%, BCR signal inh 25% and ALOX12 inh -15%.
For COc1cccc(/C=C2\SC(=S)N(C(Cc3ccccc3)C(=O)O)C2=O)c1 (centres undefined) the results were KCNH2 WT inh -8, LDHA block -3, KCNH2 3.1 inh 9, BCR signal inh 5% and ALOX12 inh 45µM*.
For COc1cc(/C=C/c2ccc(O)cc2)cc(OC)c1 the results were KCNH2 WT inh 0, LDHA block 3, KCNH2 3.1 inh 5, ClpP mod -28%, BCR signal inh 13µM* and ALOX12 inh inconclusive.
For O=C(NCc1ccc(S(=O)(=O)N2CCCC2)cc1)c1n[nH]c2ccccc12 the results were LDHA block 5 and ALOX12 inh 18%.
